Assays:
Experiment in all cases: DAPPL (digital affinity profiling via proximity ligation, sequencing); 10 mM Tris-HCl pH 7.5, 50 mM NaCl, 1 mM DTT, 4% glycerol, room temperature, 30 min; GST-TFs on glutathione beads, 16-mer random dsDNA library, 0.1% formaldehyde crosslink after washing; high values mean tight binding
[1] = molecular target: T1, FLI1 (Homo sapiens, UniProt Q01543 1-452); conditions: protein: recombinant; tags: N-terminal GST; dsDNA, one strand shown
T1 sequence: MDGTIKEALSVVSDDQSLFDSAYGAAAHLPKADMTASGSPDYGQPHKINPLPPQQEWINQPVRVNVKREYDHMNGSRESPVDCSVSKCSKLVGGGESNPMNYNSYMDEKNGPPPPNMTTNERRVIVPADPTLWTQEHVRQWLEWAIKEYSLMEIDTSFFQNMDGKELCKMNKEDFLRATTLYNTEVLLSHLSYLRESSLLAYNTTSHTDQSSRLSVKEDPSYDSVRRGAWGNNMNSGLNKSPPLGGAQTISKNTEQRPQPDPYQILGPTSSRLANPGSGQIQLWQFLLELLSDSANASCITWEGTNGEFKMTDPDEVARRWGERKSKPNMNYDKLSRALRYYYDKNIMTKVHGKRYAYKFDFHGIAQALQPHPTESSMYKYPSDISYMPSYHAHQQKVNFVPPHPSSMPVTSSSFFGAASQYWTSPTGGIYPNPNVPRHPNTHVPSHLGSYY
Method in brief: (§1)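 A tag-only sample was pooled with DNA-barcoded human transcription factors that had been expressed in yeast as GST fusions and captured on glutathione beads. The pools were incubated for 30 min at room temperature with 200 nmole of a random double-stranded 16-mer DNA library in Tris/NaCl/DTT/glycerol buffer, then washed, crosslinked with 0.1% formaldehyde, proximity-ligated (BsaI/T4 ligase, 1 h, 37 °C), PCR-amplified and sequenced on an Illumina NextSeq500. Binding signal is each hexamer's read frequency for a factor divided by its frequency for the tag-only sample.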

[2] = molecular target: T2, ELK1 (Homo sapiens, UniProt P19419 1-428); conditions: protein: recombinant; tags: N-terminal GST; dsDNA, one strand shown
T2 sequence: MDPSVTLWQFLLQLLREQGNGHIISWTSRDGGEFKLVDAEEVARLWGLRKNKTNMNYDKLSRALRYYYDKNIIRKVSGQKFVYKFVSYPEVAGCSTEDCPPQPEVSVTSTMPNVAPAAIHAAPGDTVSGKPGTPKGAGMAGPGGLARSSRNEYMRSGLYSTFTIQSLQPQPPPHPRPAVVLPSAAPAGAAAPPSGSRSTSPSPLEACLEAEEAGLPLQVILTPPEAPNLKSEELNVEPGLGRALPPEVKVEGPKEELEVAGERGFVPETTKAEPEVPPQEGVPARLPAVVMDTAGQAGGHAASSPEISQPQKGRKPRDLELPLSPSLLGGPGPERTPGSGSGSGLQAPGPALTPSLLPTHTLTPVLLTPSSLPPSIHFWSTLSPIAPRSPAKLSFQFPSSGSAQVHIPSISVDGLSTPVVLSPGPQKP
Method in brief: as §1

[3] = molecular target: T3, GABPA (Homo sapiens, UniProt Q06546 1-454); conditions: protein: recombinant; tags: N-terminal GST; dsDNA, one strand shown
T3 sequence: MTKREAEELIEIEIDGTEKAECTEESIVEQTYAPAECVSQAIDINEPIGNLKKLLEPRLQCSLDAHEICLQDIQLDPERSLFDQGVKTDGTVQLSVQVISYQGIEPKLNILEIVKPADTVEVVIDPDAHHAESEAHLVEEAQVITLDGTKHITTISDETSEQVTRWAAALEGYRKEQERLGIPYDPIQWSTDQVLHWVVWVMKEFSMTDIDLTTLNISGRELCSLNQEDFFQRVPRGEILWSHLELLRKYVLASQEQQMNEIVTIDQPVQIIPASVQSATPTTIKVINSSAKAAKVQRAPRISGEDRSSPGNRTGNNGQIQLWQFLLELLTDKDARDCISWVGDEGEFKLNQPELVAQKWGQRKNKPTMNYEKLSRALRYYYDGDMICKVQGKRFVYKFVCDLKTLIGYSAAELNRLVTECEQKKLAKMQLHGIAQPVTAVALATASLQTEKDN
Method in brief: as §1

[4] = molecular target: T4, ERG (Homo sapiens, UniProt P11308 1-479); conditions: protein: recombinant; tags: N-terminal GST; dsDNA, one strand shown
T4 sequence: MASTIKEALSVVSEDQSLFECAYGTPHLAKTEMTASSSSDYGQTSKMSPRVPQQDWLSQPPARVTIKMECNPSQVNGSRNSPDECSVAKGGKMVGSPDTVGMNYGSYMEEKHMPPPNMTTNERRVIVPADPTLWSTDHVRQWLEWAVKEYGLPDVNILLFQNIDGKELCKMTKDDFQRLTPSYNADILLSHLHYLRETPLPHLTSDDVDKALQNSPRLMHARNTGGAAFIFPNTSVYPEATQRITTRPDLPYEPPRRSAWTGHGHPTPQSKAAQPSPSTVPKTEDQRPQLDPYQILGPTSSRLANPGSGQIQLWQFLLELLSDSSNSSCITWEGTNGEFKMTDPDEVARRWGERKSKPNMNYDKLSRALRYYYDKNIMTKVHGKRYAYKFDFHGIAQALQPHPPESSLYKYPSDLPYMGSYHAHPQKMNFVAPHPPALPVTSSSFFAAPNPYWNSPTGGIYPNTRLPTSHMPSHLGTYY
Method in brief: as §1

[5] = molecular target: ELF1 (Homo sapiens, UniProt P32519 1-619); conditions: protein: recombinant; tags: N-terminal GST; dsDNA, one strand shown
Sequence of ELF1 (P32519 whole entry): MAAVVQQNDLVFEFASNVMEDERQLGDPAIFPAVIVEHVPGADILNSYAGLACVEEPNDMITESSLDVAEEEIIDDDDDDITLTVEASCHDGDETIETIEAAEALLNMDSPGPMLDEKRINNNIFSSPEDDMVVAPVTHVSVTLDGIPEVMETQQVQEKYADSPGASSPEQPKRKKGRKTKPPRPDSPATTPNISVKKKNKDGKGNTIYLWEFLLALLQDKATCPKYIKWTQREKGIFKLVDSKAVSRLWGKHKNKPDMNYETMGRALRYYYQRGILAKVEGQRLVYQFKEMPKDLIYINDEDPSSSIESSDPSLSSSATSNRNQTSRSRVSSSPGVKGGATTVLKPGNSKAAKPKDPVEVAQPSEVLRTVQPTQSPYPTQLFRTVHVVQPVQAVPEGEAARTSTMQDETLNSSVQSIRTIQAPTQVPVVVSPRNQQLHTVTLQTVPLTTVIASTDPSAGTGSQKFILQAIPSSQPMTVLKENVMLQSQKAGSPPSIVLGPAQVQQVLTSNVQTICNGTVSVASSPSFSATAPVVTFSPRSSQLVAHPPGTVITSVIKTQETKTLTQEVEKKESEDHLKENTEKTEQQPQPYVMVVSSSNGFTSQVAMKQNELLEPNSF
Method in brief: as §1

[6] = molecular target: T5, EHF (Homo sapiens, UniProt Q9NZC4 1-300); conditions: protein: recombinant; tags: N-terminal GST; dsDNA, one strand shown
T5 sequence: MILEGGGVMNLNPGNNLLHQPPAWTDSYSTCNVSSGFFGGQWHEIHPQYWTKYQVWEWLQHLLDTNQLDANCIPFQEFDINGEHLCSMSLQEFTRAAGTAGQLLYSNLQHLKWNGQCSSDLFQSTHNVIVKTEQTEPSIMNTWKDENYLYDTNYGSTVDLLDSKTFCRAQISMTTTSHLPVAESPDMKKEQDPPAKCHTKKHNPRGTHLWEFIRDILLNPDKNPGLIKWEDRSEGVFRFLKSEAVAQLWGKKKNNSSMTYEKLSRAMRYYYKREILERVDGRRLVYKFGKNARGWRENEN
Method in brief: as §1

[7] = molecular target: SPI1 (Homo sapiens, UniProt P17947 1-270); conditions: protein: recombinant; tags: N-terminal GST; dsDNA, one strand shown
Method in brief: as §1

[8] = molecular target: SPIB (Homo sapiens, UniProt Q01892 1-262); conditions: protein: recombinant; tags: N-terminal GST; dsDNA, one strand shown
Sequence of SPIB (Q01892 whole entry): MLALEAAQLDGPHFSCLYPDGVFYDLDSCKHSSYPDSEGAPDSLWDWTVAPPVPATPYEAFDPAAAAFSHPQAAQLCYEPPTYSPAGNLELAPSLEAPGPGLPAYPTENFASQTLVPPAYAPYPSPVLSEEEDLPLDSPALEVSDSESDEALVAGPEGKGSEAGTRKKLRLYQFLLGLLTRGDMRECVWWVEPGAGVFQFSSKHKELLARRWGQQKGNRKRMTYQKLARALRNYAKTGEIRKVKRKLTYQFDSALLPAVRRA
Method in brief: as §1

[9] = molecular target: T6, FEV (Homo sapiens, UniProt Q99581 1-238); conditions: protein: recombinant; tags: N-terminal GST; dsDNA, one strand shown
T6 sequence: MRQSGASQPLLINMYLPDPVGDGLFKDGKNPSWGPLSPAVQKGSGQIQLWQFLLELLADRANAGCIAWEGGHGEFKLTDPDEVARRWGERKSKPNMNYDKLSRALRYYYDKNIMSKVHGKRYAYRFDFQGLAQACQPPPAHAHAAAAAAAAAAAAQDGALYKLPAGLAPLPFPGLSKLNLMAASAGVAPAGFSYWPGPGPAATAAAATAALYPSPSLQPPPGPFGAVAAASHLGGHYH
Method in brief: as §1

[10] = molecular target: ETV5 (Homo sapiens, UniProt P41161 1-510); conditions: protein: recombinant; tags: N-terminal GST; dsDNA, one strand shown
Sequence of ETV5 (P41161 whole entry): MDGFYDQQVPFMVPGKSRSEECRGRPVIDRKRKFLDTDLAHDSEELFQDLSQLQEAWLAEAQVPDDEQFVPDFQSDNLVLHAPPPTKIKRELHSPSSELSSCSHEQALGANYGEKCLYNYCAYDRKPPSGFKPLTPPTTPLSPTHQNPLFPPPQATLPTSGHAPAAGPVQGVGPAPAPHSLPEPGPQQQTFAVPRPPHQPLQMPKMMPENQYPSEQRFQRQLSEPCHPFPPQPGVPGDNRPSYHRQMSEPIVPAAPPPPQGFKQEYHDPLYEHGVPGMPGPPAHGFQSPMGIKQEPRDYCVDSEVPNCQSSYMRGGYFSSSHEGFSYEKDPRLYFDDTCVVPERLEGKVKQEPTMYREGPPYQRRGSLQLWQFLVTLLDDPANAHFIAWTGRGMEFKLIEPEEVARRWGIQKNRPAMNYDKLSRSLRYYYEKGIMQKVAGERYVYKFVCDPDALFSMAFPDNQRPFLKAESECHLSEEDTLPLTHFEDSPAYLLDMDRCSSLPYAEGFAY
Method in brief: as §1

[11] = molecular target: HSF1 (Homo sapiens, UniProt Q00613 1-529); conditions: protein: recombinant; tags: N-terminal GST; chain copies: 3; dsDNA, one strand shown
Sequence of HSF1 (Q00613 whole entry): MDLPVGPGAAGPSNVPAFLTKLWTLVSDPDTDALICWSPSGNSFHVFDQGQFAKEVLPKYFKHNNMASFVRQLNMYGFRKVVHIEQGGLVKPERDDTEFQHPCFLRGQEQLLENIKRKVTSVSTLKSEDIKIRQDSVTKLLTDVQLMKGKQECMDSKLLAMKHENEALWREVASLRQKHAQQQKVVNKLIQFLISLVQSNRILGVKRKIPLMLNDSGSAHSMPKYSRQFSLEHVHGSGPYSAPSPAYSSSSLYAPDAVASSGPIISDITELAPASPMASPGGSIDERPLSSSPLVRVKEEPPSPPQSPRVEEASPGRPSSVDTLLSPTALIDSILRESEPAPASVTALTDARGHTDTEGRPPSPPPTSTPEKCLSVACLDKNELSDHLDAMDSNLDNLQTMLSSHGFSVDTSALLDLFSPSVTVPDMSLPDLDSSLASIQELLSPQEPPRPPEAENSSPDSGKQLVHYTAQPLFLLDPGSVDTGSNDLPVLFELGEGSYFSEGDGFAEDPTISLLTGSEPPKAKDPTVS
Method in brief: as §1

[12] = molecular target: ELF4 (Homo sapiens, UniProt Q99607 1-663); conditions: protein: recombinant; tags: N-terminal GST; dsDNA, one strand shown
Sequence of ELF4 (Q99607 whole entry): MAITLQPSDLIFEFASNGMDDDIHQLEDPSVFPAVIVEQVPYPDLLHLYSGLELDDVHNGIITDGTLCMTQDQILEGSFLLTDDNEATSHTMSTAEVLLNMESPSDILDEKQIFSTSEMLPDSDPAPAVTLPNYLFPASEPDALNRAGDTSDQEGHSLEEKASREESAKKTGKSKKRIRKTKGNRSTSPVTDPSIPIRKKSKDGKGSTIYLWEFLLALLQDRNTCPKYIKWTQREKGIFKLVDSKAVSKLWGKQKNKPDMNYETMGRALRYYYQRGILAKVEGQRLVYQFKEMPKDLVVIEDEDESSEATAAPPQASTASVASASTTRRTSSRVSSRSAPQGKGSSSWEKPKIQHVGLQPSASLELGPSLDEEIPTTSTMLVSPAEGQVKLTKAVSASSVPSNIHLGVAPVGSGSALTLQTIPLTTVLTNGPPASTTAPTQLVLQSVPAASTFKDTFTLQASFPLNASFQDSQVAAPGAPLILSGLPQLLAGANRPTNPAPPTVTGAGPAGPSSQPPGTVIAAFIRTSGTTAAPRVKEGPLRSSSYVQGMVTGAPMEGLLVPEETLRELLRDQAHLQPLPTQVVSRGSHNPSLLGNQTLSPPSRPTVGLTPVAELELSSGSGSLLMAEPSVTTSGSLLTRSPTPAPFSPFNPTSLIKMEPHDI
Method in brief: as §1

[13] = molecular target: T7, ELK4 (Homo sapiens, UniProt P28324-2 1-405); conditions: protein: recombinant; tags: N-terminal GST; dsDNA, one strand shown
T7 sequence: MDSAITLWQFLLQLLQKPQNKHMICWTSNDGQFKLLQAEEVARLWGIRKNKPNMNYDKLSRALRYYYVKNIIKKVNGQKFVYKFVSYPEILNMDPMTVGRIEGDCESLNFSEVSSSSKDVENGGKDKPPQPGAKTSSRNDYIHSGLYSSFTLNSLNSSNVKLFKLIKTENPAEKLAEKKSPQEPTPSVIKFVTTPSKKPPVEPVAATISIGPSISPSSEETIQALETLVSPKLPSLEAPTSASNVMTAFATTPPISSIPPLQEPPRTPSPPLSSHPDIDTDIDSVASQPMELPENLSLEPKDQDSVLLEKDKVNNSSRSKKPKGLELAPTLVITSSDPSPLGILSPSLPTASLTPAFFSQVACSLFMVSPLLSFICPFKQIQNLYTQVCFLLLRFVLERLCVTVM
Method in brief: as §1

[14] = molecular target: T8, ETV2 (Homo sapiens, UniProt O00321 1-342); conditions: protein: recombinant; tags: N-terminal GST; dsDNA, one strand shown
T8 sequence: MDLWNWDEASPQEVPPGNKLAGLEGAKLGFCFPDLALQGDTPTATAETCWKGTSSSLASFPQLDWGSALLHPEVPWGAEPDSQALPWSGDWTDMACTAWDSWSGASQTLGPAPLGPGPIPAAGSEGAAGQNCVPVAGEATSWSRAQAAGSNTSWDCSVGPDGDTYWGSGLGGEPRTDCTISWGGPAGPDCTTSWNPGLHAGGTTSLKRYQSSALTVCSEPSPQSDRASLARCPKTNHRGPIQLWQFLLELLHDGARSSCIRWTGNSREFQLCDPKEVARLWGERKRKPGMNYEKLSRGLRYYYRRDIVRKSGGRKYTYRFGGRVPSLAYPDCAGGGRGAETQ
Method in brief: as §1

[15] = molecular target: T9, ELF3 (Homo sapiens, UniProt P78545 1-371); conditions: protein: recombinant; tags: N-terminal GST; dsDNA, one strand shown
T9 sequence: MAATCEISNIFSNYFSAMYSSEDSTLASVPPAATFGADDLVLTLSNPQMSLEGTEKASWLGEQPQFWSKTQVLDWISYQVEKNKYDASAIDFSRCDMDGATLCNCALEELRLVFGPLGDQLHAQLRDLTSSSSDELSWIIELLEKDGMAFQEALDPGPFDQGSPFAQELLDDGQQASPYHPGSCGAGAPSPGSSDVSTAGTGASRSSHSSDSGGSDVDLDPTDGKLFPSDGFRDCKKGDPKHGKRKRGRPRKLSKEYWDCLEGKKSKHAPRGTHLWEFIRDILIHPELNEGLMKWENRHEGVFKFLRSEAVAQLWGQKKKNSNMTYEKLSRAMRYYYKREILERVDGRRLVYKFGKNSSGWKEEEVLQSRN
Method in brief: as §1

[16] = molecular target: ETV1 (Homo sapiens, UniProt P50549 1-477); conditions: protein: recombinant; tags: N-terminal GST; dsDNA, one strand shown
Sequence of ETV1 (P50549 whole entry): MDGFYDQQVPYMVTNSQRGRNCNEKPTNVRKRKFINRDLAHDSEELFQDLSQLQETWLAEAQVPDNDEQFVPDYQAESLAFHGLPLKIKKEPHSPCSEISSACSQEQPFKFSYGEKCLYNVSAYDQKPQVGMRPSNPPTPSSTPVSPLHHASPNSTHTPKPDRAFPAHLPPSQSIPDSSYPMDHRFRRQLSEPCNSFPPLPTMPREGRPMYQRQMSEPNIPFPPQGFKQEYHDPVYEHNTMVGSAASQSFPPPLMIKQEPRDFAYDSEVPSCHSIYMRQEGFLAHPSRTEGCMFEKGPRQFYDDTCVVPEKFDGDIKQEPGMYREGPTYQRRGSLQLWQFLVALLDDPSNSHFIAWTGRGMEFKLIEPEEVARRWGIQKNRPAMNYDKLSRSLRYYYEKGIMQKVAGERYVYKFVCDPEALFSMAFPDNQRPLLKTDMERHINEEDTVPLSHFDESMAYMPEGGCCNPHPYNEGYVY
Method in brief: as §1

[17] = molecular target: T10, ELK3 (Homo sapiens, UniProt P41970 1-407); conditions: protein: recombinant; tags: N-terminal GST; dsDNA, one strand shown
T10 sequence: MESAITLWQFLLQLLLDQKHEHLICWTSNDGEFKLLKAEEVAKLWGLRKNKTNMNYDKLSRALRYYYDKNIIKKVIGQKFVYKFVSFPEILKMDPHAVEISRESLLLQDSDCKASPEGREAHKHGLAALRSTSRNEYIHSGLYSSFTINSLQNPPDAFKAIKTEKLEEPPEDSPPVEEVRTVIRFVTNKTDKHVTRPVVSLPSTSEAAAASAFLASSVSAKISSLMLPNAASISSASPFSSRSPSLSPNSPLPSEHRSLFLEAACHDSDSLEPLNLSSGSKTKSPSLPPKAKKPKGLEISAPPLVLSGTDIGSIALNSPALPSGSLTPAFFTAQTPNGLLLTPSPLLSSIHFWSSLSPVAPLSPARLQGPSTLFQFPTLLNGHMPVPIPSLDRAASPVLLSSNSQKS
Method in brief: as §1

Row | Sequence | binding signal [1] | binding signal [2] | binding signal [3] | binding signal [4] | binding signal [5] | binding signal [6] | binding signal [7] | binding signal [8] | binding signal [9] | binding signal [10] | binding signal [11] | binding signal [12] | binding signal [13] | binding signal [14] | binding signal [15] | binding signal [16] | binding signal [17]
1 | CGATCG | 1.18 fold enrichment (6-mer frequency, TF over GST control) | 1.12 fold enrichment (6-mer frequency, TF over GST control) | 1.14 fold enrichment (6-mer frequency, TF over GST control) | 1.1 fold enrichment (6-mer frequency, TF over GST control) | 1.13 fold enrichment (6-mer frequency, TF over GST control) | 1.07 fold enrichment (6-mer frequency, TF over GST control) | 1.02 fold enrichment (6-mer frequency, TF over GST control) | 1.03 fold enrichment (6-mer frequency, TF over GST control) | 1.03 fold enrichment (6-mer frequency, TF over GST control) | 1.03 fold enrichment (6-mer frequency, TF over GST control) | 1.09 fold enrichment (6-mer frequency, TF over GST control) | 1.04 fold enrichment (6-mer frequency, TF over GST control) | 1.13 fold enrichment (6-mer frequency, TF over GST control) | 1.12 fold enrichment (6-mer frequency, TF over GST control) | 1.08 fold enrichment (6-mer frequency, TF over GST control) | 1.03 fold enrichment (6-mer frequency, TF over GST control) | –
2 | CGTTCA | 1.11 fold enrichment (6-mer frequency, TF over GST control) | 1.24 fold enrichment (6-mer frequency, TF over GST control) | 1.24 fold enrichment (6-mer frequency, TF over GST control) | 1.09 fold enrichment (6-mer frequency, TF over GST control) | 1.13 fold enrichment (6-mer frequency, TF over GST control) | 1.18 fold enrichment (6-mer frequency, TF over GST control) | 1.16 fold enrichment (6-mer frequency, TF over GST control) | 1.2 fold enrichment (6-mer frequency, TF over GST control) | 1.25 fold enrichment (6-mer frequency, TF over GST control) | 1.16 fold enrichment (6-mer frequency, TF over GST control) | 1.03 fold enrichment (6-mer frequency, TF over GST control) | 1.17 fold enrichment (6-mer frequency, TF over GST control) | 1.14 fold enrichment (6-mer frequency, TF over GST control) | 1.19 fold enrichment (6-mer frequency, TF over GST control) | 1.13 fold enrichment (6-mer frequency, TF over GST control) | 1.18 fold enrichment (6-mer frequency, TF over GST control) | 1.07 fold enrichment (6-mer frequency, TF over GST control)

Source: paper PMC7862700, “An all-to-all approach to the identification of sequence-specific readers for epigenetic DNA modifications on cytosine”
